About 1,400 (0.36%) of roughly 390,000 compounds were called active. Inconclusive results (about 2%) are left out. No cut-off for these calls is given here. The entries come from a sample that favours actives as a whole.

The target in this assay is Flap endonuclease 1 (Homo sapiens) (UniProt P39748). The assay can be described thus: qHTS Assay for the Inhibitors of Human Flap endonuclease 1 (FEN1). [Related pubchem assays (depositor defined):AID488813]. The class given is functional. For orientation: qHTS replaces the single test concentration by a dilution series.
Sequence of Flap endonuclease 1 (Homo sapiens) (P39748 whole entry): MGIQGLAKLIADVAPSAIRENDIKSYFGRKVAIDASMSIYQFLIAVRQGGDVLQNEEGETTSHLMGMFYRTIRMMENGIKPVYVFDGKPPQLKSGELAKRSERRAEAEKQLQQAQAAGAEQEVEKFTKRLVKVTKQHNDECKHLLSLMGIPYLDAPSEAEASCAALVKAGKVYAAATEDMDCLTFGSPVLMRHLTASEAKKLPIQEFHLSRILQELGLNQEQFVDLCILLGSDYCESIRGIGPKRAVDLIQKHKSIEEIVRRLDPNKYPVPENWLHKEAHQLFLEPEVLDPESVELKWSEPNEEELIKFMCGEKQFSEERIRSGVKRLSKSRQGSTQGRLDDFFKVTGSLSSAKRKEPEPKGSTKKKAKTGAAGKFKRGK
In the case of `NCC(O)c1ccc(O)c(O)c1` (stereo not drawn), the Potency was 2.99 µM (active).

As to `Cc1ccc(C)c(NC(=O)CN(C)C(=O)C2COc3ccccc3O2)c1` (stereo not drawn), the Potency result was “inactive”.

As for `Nc1nc2ccc(OC(F)(F)F)cc2s1`, the Potency entry is “inactive”.

With `ICCCCN1C=S(CI)c2ccccc21` (stereo not drawn), the Potency was 50.1 µM (active).

`CC(=O)c1ccc(NC(=O)NNS(=O)(=O)c2ccc([N+](=O)[O-])cc2)cc1`: the Potency entry was “inactive”.

`CC(N)(Cc1ccc(O)c(O)c1)C(=O)O` (stereo not drawn): the Potency is 2.38 µM (active).

As for `CCOC(=O)CN1C(=O)N[C@@H](c2cccc(C(F)(F)F)c2)C(C(=O)OC)=C1C`, the Potency entry was “inactive”.

Consider `C=CCN1C2CCCC1CC(N=C(S)Nc1cccc(OC)c1)C2` (stereo not drawn), for which the Potency entry is “inactive”.

Source of the values: ChEMBL document CHEMBL1201862, “PubChem BioAssay data set” (2004).
